In PubChem BioAssay (NCATS):
Records with an inconclusive call do not appear. Active and inactive are the calls of the source. Calls follow the shape of the dose curve; as a rule, active = well fitted inhibition curve with a large enough effect; inconclusive = small, poorly fitted or top-dose-only effect; inactive = flat fitted curve, though single readings scatter.

Legend:
Assay in all cases: qHTS profiling for inhibitors of Plasmodium falciparum proliferation (AID 504749); also: nearly all actives have a fitted effect of over 60% in size
Conditions in all cases: P. falciparum in erythrocytes, SYBR Green DNA, 72 h; series mostly up to 28.7 µM
CP286 = tested on: CP286
Method in brief: (§1)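 Three-day growth assay of blood-stage parasites in erythrocytes (0.3% parasitemia, 2.5% hematocrit) at 37 C, 5% CO2, quantified by SYBR Green DNA staining after overnight detergent lysis.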

CP291 = tested on: CP291
Method in brief: as §1

CP297 = tested on: CP297
Method in brief: as §1

CP305 = tested on: CP305
Method in brief: as §1

CP315 = tested on: CP315
Method in brief: as §1

CP325 = tested on: CP325
Method in brief: as §1

CP329 = tested on: CP329
Method in brief: as §1

DFO2036 = tested on: DFO2036
Method in brief: as §1

DIV14 = tested on: DIV14
Method in brief: as §1

CP335 = tested on: CP335
Method in brief: as §1

Measured: Potency
Potency is read from the fitted curve at half-maximal effect.

O=C(O)Cc1cccc2ccccc12
inactive: CP286 | CP291 | CP297 | CP305 | CP315 | CP325 | CP329 | DFO2036 | DIV14

CC(=O)N[C@@H](CS)C(=O)O
inactive: CP286 | CP291 | CP297 | CP305 | CP315 | CP325 | CP329 | CP335 | DFO2036 | DIV14

O=C1Nc2ccc(Cl)cc2C(C#CC2CC2)(C(F)(F)F)O1 (configuration not stated)
inactive: CP286 | CP291 | CP305 | CP315 | CP325 | CP329 | DFO2036

Clc1ccc(Cn2c(CN3CCCC3)nc3ccccc32)cc1
inactive: CP286 | CP291 | CP305 | CP315 | CP325 | CP329 | CP335 | DFO2036

CC1=C(/C=C/C(C)=C/C=C/C(C)=C/C(=O)Nc2ccc(O)cc2)C(C)(C)CCC1
active: CP297 13.5 µM | CP305 15.1 µM | DIV14 16.9 µM

CCCNC(=O)NS(=O)(=O)c1ccc(Cl)cc1
inactive: CP286 | CP291 | CP297 | CP305 | CP315 | CP325 | CP329 | CP335 | DFO2036 | DIV14

Cc1cnc(C(=O)O)c[n+]1[O-]
inactive: CP286 | CP291 | CP297 | CP305 | CP315 | CP325 | CP329 | CP335 | DFO2036 | DIV14

NCCS
inactive: CP286 | CP291 | CP297 | CP305 | CP315 | CP325 | CP329 | CP335 | DFO2036 | DIV14

NC(N)=Nc1nc(CSCC/C(N)=N/S(N)(=O)=O)cs1
inactive: CP286 | CP291 | CP297 | CP305 | CP315 | CP325 | CP329 | CP335 | DFO2036 | DIV14

CCN(CC)CCOC(=O)c1ccc(N)cc1
inactive: CP286 | CP291 | CP297 | CP305 | CP315 | CP325 | CP329 | CP335 | DFO2036 | DIV14

COc1ccc(Cc2nccc3cc(OC)c(OC)cc23)cc1OC
inactive: CP286 | CP291 | CP297 | CP305 | CP315 | CP325 | CP329 | CP335 | DFO2036 | DIV14

CC(=O)c1ccc(S(=O)(=O)NC(=O)NC2CCCCC2)cc1
inactive: CP286 | CP291 | CP297 | CP305 | CP315 | CP325 | CP329 | CP335 | DFO2036 | DIV14

O=C(NCCN1CCOCC1)c1ccc(Cl)cc1
inactive: CP286 | CP291 | CP297 | CP305 | CP315 | CP325 | CP329 | CP335 | DFO2036 | DIV14

CCN(CC)C(=O)c1ccc(O)c(OC)c1
inactive: CP286 | CP291 | CP297 | CP305 | CP315 | CP325 | CP329 | CP335 | DFO2036 | DIV14

CC(=O)CCCCn1c(=O)c2c(ncn2C)n(C)c1=O
inactive: CP286 | CP291 | CP297 | CP305 | CP315 | CP325 | CP329 | CP335 | DFO2036 | DIV14

O=C(O)c1cc(-c2ccccc2)nc2ccccc12
inactive: CP286 | CP291 | CP297 | CP305 | CP315 | CP325 | CP329 | CP335 | DFO2036 | DIV14

O=C1NC(=O)C(c2ccccc2)(c2ccccc2)N1
inactive: CP286 | CP291 | CP297 | CP305 | CP325 | CP329 | CP335 | DFO2036 | DIV14

CN(C)CCC(c1ccccc1)c1ccccn1 (configuration not stated)
inactive: CP286 | CP315 | CP325 | DFO2036
active: CP335 7.57 µM | DIV14 6.75 µM

COc1ccccc1N1CCN(CCCNc2cc(=O)n(C)c(=O)n2C)CC1
inactive: CP286 | CP291 | CP297 | CP305 | CP315 | CP325 | CP329 | CP335 | DFO2036 | DIV14

C[C@@H](O)[C@H]1C(=O)N2C(C(=O)O)=C(S[C@@H]3CN[C@H](C(=O)N(C)C)C3)[C@H](C)[C@H]12
inactive: CP286 | CP291 | CP297 | CP305 | CP315 | CP325 | CP329 | CP335 | DFO2036 | DIV14

CC(=O)O[C@]1(C(C)=O)CC[C@H]2[C@@H]3C=C(Cl)C4=CC(=O)[C@@H]5C[C@@H]5[C@]4(C)[C@H]3CC[C@@]21C
inactive: CP315 | CP329 | DFO2036

CC/C(=C(\c1ccccc1)c1ccc(OCCN(C)C)cc1)c1ccccc1
inactive: CP297 | CP315 | CP329 | DFO2036
active: DIV14 13.5 µM

CCN1CCC[C@H]1CNC(=O)c1cc(S(N)(=O)=O)ccc1OC
inactive: CP286 | CP291 | CP297 | CP305 | CP315 | CP325 | CP329 | CP335 | DFO2036 | DIV14

O=c1[nH]cnc2c1ncn2[C@H]1CC[C@@H](CO)O1
inactive: CP286 | CP291 | CP297 | CP305 | CP315 | CP325 | CP329 | CP335 | DFO2036 | DIV14

Cc1cccc(C)c1OCC(C)N (configuration not stated)
inactive: CP286 | CP315 | CP329 | DFO2036

COCCCCC(=NOCCN)c1ccc(C(F)(F)F)cc1
inactive: CP315
active: DIV14 6.75 µM

CCN(CC)CCNC(=O)c1ccc(N)cc1
inactive: CP286 | CP291 | CP297 | CP305 | CP315 | CP325 | CP329 | CP335 | DFO2036 | DIV14

C[N+](C)(C)CCCCCC[N+](C)(C)C
inactive: CP286 | CP291 | CP297 | CP305 | CP315 | CP325 | CP329 | CP335 | DFO2036 | DIV14

CCCCCN(C)CCC(O)(P(=O)(O)O)P(=O)(O)O
inactive: CP286 | CP291 | CP297 | CP305 | CP315 | CP325 | CP329 | CP335 | DFO2036 | DIV14

CCOC(=O)O[C@]1(C(=O)OCCl)CC[C@@H]2[C@H]3CCC4=CC(=O)C=C[C@]4(C)[C@@H]3[C@@H](O)C[C@@]21C
active: CP297 16.9 µM
inactive: CP286 | CP291 | CP315 | CP325 | CP329 | CP335 | DFO2036 | DIV14

O=C1NCC2(CCN(CCc3ccccc3)CC2)O1
inactive: CP286 | CP291 | CP297 | CP305 | CP315 | CP325 | CP329 | CP335 | DFO2036 | DIV14

CC1(C)O[C@H]2C[C@@H]3[C@H]4CCC5=CC(=O)C=C[C@]5(C)[C@@]4(F)[C@@H](O)C[C@]3(C)[C@]2(C(=O)CO)O1
inactive: CP286 | CP291 | CP305 | CP315 | CP325 | CP329 | CP335 | DFO2036

O=C(O)c1c(Cl)c(Cl)c(Cl)c(Cl)c1-c1c2cc(I)c(=O)c(I)c-2oc2c(I)c(O)c(I)cc12
inactive: CP286 | CP291 | CP305 | CP315 | CP325 | CP329 | CP335 | DFO2036 | DIV14
